Source: PubChem (National Center for Advancing Translational Sciences (NCATS))
A selection: hits, their analogues and other compounds. The true share with any hit is near 2.4%.
WRN inhibitor: qHTS for Inhibitors of WRN Helicase; Bifunctional 3'-5' exonuclease/ATP-dependent helicase WRN (Homo sapiens), Q14191; WRN helicase unwinding, fluorescent forked duplex, kinetic; Potency, µM (series often up to 114 µM), for inactives: at the highest dose activity change, negative = inhibition, actives largely listed as inhibitors; 360,000 compounds, 0.46% hits; note: % is set by controls: 0 for no effect and ±100 for the full control effect; nearly all actives have a fitted effect of over 55% in size
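Kinetic red-fluorescence monitoring (525/598 nm) tracks WRN helicase activity after 100 nM fluorophore-quencher forked duplex and 2 mM ATP are added to 20 nM enzyme pretreated 15 min at room temperature with compound.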
Pol iota inh: qHTS for Inhibitors of Polymerase Iota; DNA polymerase iota (Homo sapiens), Q9UNA4; Pol iota fluorescent replication assay, 10 min; Potency, µM (top dose mostly 115 µM), inactives show top-dose activity, negative = inhibition, actives largely listed as inhibitors; 390,000 compounds, 1% hits; AID 588590, 2011
Target sequence (Q9UNA4 whole entry, looked up): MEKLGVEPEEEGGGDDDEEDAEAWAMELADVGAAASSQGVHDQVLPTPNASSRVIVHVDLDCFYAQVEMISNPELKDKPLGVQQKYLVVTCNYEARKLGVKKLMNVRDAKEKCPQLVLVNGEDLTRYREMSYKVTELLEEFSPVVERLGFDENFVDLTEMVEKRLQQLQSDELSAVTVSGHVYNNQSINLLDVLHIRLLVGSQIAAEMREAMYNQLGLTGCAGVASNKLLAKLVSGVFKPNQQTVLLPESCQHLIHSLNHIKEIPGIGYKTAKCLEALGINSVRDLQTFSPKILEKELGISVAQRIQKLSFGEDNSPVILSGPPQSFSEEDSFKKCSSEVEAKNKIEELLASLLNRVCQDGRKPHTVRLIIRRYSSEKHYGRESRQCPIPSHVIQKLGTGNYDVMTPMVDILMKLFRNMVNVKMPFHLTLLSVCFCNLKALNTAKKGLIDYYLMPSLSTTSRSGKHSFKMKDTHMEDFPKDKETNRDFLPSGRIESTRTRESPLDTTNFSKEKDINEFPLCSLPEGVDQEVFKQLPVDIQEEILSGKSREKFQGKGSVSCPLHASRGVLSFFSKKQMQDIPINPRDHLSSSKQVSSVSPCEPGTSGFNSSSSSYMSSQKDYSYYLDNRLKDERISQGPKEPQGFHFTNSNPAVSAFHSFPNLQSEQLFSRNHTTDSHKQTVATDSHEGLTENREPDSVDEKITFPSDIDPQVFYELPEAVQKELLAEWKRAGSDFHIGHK
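Fluorescent replication assay read twice, at 0 min and 10 min after adding 50 nM (final) substrate. Enzyme (10 nM) and compounds were first incubated 15 min at room temperature; enzyme-free buffer wells were negative controls.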
POLH inh: qHTS for Inhibitors of Polymerase Eta. DNA polymerase eta (Homo sapiens), Q9Y253. recombinant Pol eta, fluorescent DNA replication assay. Potency, µM (top dose mostly 114 µM), for the others: at the highest dose activity change, negative = inhibition, most hits filed as inhibitors. 390,000 compounds, 1.2% hits. AID 588591, 2011; note: % is set by controls: 0 for no effect and ±100 for the full control effect
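Pol eta (10 nM) was preincubated with compounds for 15 min at room temperature, after which fluorescent replication substrate (50 nM final) was added to start the reaction. Fluorescence was read kinetically at 0 and 10 min.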
POLK inh: qHTS for Inhibitors of Polymerase Kappa; 400,000 compounds, 0.53% hits; Potency, µM (highest dose often 107 µM), without a hit: top-dose activity, negative = inhibition, usual class: inhibitors; purified Pol kappa, fluorescent DNA synthesis assay, 10 min; note: % is set by controls: 0 for no effect and ±100 for the full control effect
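Activity was followed as the change in fluorescence between reads at 0 and 10 min after starting the reaction with 50 nM substrate. Beforehand, 10 nM polymerase had been preincubated with compound for 15 min at room temperature.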
Pol beta inh: qHTS Assay for Inhibitors of DNA Polymerase Beta. P06746. 340,000 compounds, 1.3% hits. Pol beta primer extension/strand displacement, fluorescence kinetic. AID 485314, 2010. Potency, µM (doses to about 114 µM), for inactives: at the top dose activity change, negative = inhibition, usual class: inhibitors; note: % is set by controls: 0 for no effect and ±100 for the full control effect
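Values derive from four-parameter Hill fits of normalized kinetic data: reads at 0 and 10 min following addition of 50 nM substrate to 10 nM Pol beta preincubated 15 min with compound.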
FEN1 inh: qHTS Assay for the Inhibitors of Human Flap endonuclease 1 (FEN1); P39748; Recombinant FEN1 flap cleavage, fluorescence, 15 min; Potency, µM (top dose mostly 114 µM), for the others: at the top dose activity change, negative = inhibition, most hits filed as inhibitors; 390,000 compounds, 0.35% hits; AID 588795, 2011; note: % is set by controls: 0 for no effect and ±100 for the full control effect; nearly all actives have a fitted effect of over 65% in size
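Quantitative HTS format: each compound was titrated, incubated with 10 nM nuclease for 15 min at room temperature, then challenged with flap substrate at 50 nM final. Signal change over 15 min gave concentration–effect curves.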
* marks the source's active call; other numbers are inactive results; i = inactive; ? = inconclusive; · = not tested or not shown; ! = not active in a repeat; [ ] = remark or other dose. Calls come from the whole dose curve; as a rule, active = well fitted curve in the direction sought with a large enough effect; inconclusive = small, poorly fitted or top-dose-only effect, or another doubt; inactive = no such curve, though single readings can be large; an effect the other way counts as inactive or inconclusive. Potency is the fitted concentration of half-maximal effect.

SMILES | WRN inhibitor | Pol iota inh | POLH inh | POLK inh | Pol beta inh | FEN1 inh
O=C1Cc2ccccc2C1=C1C=c2ccccc2=C1 | · | -7% | · | -32% | · | -4%
Cn1cc(C2=C(c3cn(CCCSC(=N)N)c4ccccc34)C(=O)NC2=O)c2ccccc21 | · | 89µM* | · | 4%[60.1 µM] | · | -22%
COc1cccc(-c2nccc(NCc3ccc(OC)cc3OC)n2)c1 | · | · | · | -4%[60.1 µM] | · | ·
C=CCNc1nc(C(=O)OCC(=O)Nc2ccc(S(N)(=O)=O)cc2)cs1 | -18% | 28µM* | 56µM* | -27% | · | 8%
COc1ccc2nc(SC)c(C#N)cc2c1 | 2% | 89µM* | -1% | 15% | 29% | 12%
CC(=O)c1cccc(S(=O)(=O)NC(C)C2CC3CCC2C3)c1 (stereo not given) | ? | ? | ? | -5% | 22µM* | -14%
O=C(Nc1ccc(-n2nncc2-c2ccco2)cc1)c1cc2ccccc2oc1=O | 50µM* | 11µM* | 89µM* | 5.6µM* | 28µM* | -22%
Nc1cc(-c2nn[nH]n2)ccc1F | -17%[57.1 µM] | ? | 11µM* | ? | -27% | -8%
COc1cccc(NC(=O)/C(C#N)=C\c2cn(Cc3ccc(C)cc3)c3ccccc23)c1 | · | 29% | -13% | 7% | 1% | -6%
COc1cc(/C=C2\SC(=O)NC2=O)ccc1Oc1ccc([N+](=O)[O-])cn1 | -9% | 41% | -9% | -8% | 0% | -8%
Cc1cc(=O)oc2cc(OCC(=O)N/N=C/c3cc([N+](=O)[O-])ccc3O)ccc12 | -1% | ? | ? | -19% | 32µM* | 16%
Cc1ccc(Cn2c(=O)c3cccnc3n(CC(=O)Nc3cccc(C(F)(F)F)c3)c2=O)cc1 | 0% | 89µM*! | ? | -30% | -125% | ?
O=C(CSc1nc2ccccc2o1)Nc1nc2ccc(Br)cc2s1 | -2% | 7% | ? | -18% | ? | 11%
COc1ccc(C2=Nn3c(nnc3-c3ccco3)SC2)cc1 | -5% | -4% | -8% | 5% | -1% | -9%
COc1ccc(-n2c(Cc3cccn3C)nnc2SCC(=O)NCc2ccc(F)cc2)cc1 | 6% | 52% | -23% | 12% | -26% | 20%
O=C(O)[C@@H]1[C@H]2C[C@H]3c4[nH]c5ccccc5c4CCN3C[C@@H]2CC[C@@H]1O | 10% | ? | 79µM* | ? | · | ?
CCCCN(C(=O)c1cc(-c2ccco2)nc2ccccc12)c1c(N)n(CCCC)c(=O)[nH]c1=O | ? | 18µM* | 50µM* | 79µM* | · | -16%
CO[C@@H]1[C@@H]2OP(=O)(O)OC[C@H]2O[C@H]1n1c(Sc2ccc(Cl)cc2)nc2c(N)ncnc21 | · | · | · | -10%[60.1 µM] | · | ·
Cc1cccc(C)c1NC(=O)CSc1nc2ncccc2o1 | · | 28% | -5% | 5% | 36% | 6%
CCOC(=O)COc1nc(-c2ccco2)cc(-c2ccco2)c1C#N | -16% | 50µM* | -1% | ? | ? | -8%
c1ccc(CNc2ncnc3ccc(-c4ccc5c(c4)OCO5)cc23)cc1 | · | · | · | -6%[60.1 µM] | · | ·
COCCCNC(=O)C1CCN(C(=O)c2ccc(-n3ccc4ccccc43)s2)CC1 | · | 15% | -18% | 1% | 8% | 3%
COc1ccc(C(=O)NCCc2sc(-c3cccc(F)c3)nc2C)cc1 | · | 9% | -5% | -12%[60.1 µM] | -12% | -4%
Oc1c(Br)cc(Br)cc1/C=N/c1nc2c(s1)CCCC2 | ? | ? | ? | 79µM* | · | -18%
CSc1nc(NCc2ccco2)c2c3c(sc2n1)CN(C)CC3 | · | · | · | · | 40µM* | ·
SMILES | WRN inhibitor | Pol iota inh | POLH inh | POLK inh | Pol beta inh | FEN1 inh
C=CS(=O)(=O)c1ccc(Oc2ccc(S(=O)(=O)C=C)cc2)cc1 | ? | 10µM* | ? | -3% | 16% | -11%
COc1ccc(C2C=C(c3ccccc3)Nc3nc(NS(=O)(=O)c4ccccc4)nn32)cc1 (stereo not given) | · | 18% | 89µM* | -10% | 12% | -14%
Cc1ccc(C(=O)COC(=O)C(CC(C)C)NC(=O)C2CCC(C)CC2)cc1 (stereo not given) | · | -13% | -5% | 0% | ? | -20%
COc1cccc(NC(=O)c2c(C)oc3nc(C)nc(N4CCCC4)c23)c1 | · | -1% | -13% | 1% | 33% | -7%
COC1=C(Nc2ccc(O)cc2)C(=O)c2ccccc2C1=O | -16% | 25µM* | -11% | -17% | ? | -22%
Cc1ccccc1Nc1nnc(SCC(=O)NC(=O)NCc2ccco2)s1 | -19%[57.1 µM] | 22µM* | ? | ? | ? | ?
CC(C)(C)OC(=O)N1CCC(c2c(C(=O)N3CCN(c4ccccn4)CC3)cnn2-c2ccccc2Cl)CC1 | · | 7% | -11% | -5% | -1% | 11%
Cc1c2ccccc2nc2c(F)c(NC(C)C)c(F)c(F)c12 | -14% | 18µM* | -3% | ? | 3% | -20%
CC(C)Sc1nnc(NC(=O)c2ccco2)s1 | -3%[57.1 µM] | ? | 89µM* | -17% | -22% | 13%
COc1ccc(C(=O)N/N=C/c2ccc(OC)c(CN3CCCc4ccccc43)c2)cc1 | 4% | 44% | -3% | -20% | 20µM* | -6%
Cn1c(N=Nc2ccc(N3CCOCC3)cc2)[n+](C)c2ccccc21 | 45µM* | 130% | -25% | -10% | 3% | 56µM*
CCOc1ccccc1CNC(=O)CCCn1c(=O)c2cccn2c2ccc(F)cc21 | · | 25% | -16% | 5% | 10% | -11%
Cc1ccc(NC(=O)CSC2=C(C#N)C(c3ccco3)CC(=O)N2)cc1 (stereo not given) | -3% | 6% | ? | -14% | 0% | -12%
CNc1ccc(Br)cc(C(=O)/C=C/c2cccc(Cl)c2Cl)c1=O | -9%[11.6 µM] | 6.3µM* | 45µM* | 45µM* | 14µM* | ?
COc1ccc(CNCc2ccc3c(c2)n(C)c(=O)n3C)cc1 | · | 27% | -14% | -3% | ? | 7%
CN(C)c1cc(N2CCOCC2)nc(C#N)n1 | · | -6% | · | -6% | · | 4%
CC(=O)N1CCc2cc(Br)cc(S(=O)(=O)N3CCC(C(=O)Nc4ccc(C(C)C)cc4)CC3)c21 | · | 35µM* | -11% | ? | 0% | 89µM*
COc1ccc(-n2c(C)cc(/C=C3\SC(=S)NC3=O)c2C)cc1 | -9% | -28% | ? | -17% | -3% | -8%
